Results from PubChem BioAssay.

Target: Torsin-1A (Homo sapiens) (UniProt O14656)
Experiment: torsin A binders from cell lysate, primary screen, small-molecule microarray, wild-type, 635/667 nm (AID 1149)
Details: COS7 hTOR1A-WT lysate, 635 nm fluorescence, higher = more signal

Sequence of Torsin-1A (Homo sapiens) (O14656 whole entry, looked up): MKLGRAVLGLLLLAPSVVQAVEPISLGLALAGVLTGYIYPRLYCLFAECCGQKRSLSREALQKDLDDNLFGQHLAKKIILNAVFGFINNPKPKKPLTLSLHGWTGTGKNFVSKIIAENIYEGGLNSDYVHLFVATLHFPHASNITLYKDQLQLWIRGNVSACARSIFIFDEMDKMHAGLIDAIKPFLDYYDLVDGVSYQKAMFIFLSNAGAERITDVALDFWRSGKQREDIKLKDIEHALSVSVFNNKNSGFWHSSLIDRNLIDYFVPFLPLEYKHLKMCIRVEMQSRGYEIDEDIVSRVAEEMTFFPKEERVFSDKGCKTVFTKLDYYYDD

Row | Structure (SMILES) | composite z-score
1 | C=CC[C@@H]1C=C[C@H](ON=C2c3cc(OC)ccc3O[C@H](c3cccc(OC)c3)[C@H]2O)[C@@H](CO)O1 | -0.0807
2 | COCCOC(=O)N1C(=O)[C@@]2(c3cc(C#CCNC(N)=O)ccc31)[C@H](c1ccc(O)cc1)N1[C@H](c3ccccc3)[C@H](c3ccccc3)OC(=O)[C@H]1[C@@H]2C(=O)N1CCCCCCC1 | 0.4
3 | CC(C)(C)N1C(=O)[C@H]2[C@H]3[C@H](O)[C@H](O)CC(=NOCc4ccccc4)[C@@H]3CC[C@H]2C1=O | 0.678
4 | O=C1C[C@]2(c3ccc([N+](=O)[O-])cc3)C(=O)N(CCN3CCOCC3)c3cc(CO)ccc3[C@H]2N1CC12CC3CC(CC(C3)C1)C2 | -0.967
5 | CC[C@@H](c1ccccc1)n1c(=O)n2n(c1=O)[C@H]1[C@H](O)[C@@H]3O[C@@H]3C(=NOCC(C)C)[C@H]1CC2 | -0.132
6 | O=C1[C@H]2[C@H]3[C@H](O)[C@H](O)CC(=NO[C@@H]4O[C@H](CO)[C@@H](O)[C@H](O)[C@H]4O)[C@@H]3CC[C@H]2C(=O)N1Cc1ccc2c(c1)OCO2 | 0.35
7 | CC(C)=C1C(=O)C(c2ccccc2)=C2CN3C(=O)N(CCc4ccccc4)C(=O)[C@]3(Cc3ccc(F)cc3)[C@H]21 | -2.38
8 | CO[C@@H]1COC(=O)CCC[C@@H](C)[C@H](OC)COC(=O)[C@H](Cc2ccccc2)NC(=O)CC=C[C@H]1C | 1.34
9 | Cc1ccc(F)cc1S(=O)(=O)N[C@@H]1CCN(Cc2ccc(CC(C)C)cc2)C1 | 0.492
10 | CC(C)[Si]1(C(C)C)O[C@@H](c2ccccc2)c2cc(C3CC3)nc(-c3ccccc3)c21 | -1
11 | COC(=O)[C@@]1(Cc2ccc(F)cc2)[C@H]2c3cc(C(=O)N(C)C)n(Cc4ccc(OC)c(OC)c4)c3C[C@H]2CN1C(=O)c1ccccc1 | 0.0209
12 | CCOC(=O)CCN1C(=O)[C@H]2[C@H]3[C@H](O)C=CC(=O)[C@@H]3CC[C@H]2C1=O | 0.327
13 | C[C@H](c1ccccc1)N1C(=O)[C@H]2[C@@H]3C(=CC[C@H]2C1=O)C(=O)[C@H]1O[C@H]1[C@H]3O | 0.25
14 | CS(=O)(=O)CCOC(=O)C1=CC(CCCO)=CC(c2cccs2)N(Cc2cccc(OC(F)(F)F)c2)C=C1C(=O)OCCS(C)(=O)=O (configuration not stated) | 0.972
15 | O=C1[C@H]2[C@H]3[C@H](O)[C@H](O)CC(=NO[C@@H]4O[C@H](CO)[C@@H](O)[C@H](O)[C@H]4O)[C@H]3CC[C@H]2C(=O)N1Cc1ccc2c(c1)OCO2 | 0.838
16 | Cc1cc2c(nc1C)CCCN2CC(C)ON=C1[C@H]2CCn3c(=O)n(-c4ccccc4)c(=O)n3[C@H]2[C@H](O)[C@@H]2O[C@H]12 (some centres not stated) | -0.0339
17 | Cc1cc(C)c(-c2cc([C@H](C)ON=C3[C@H]4CCn5c(=O)n(-c6ccccc6)c(=O)n5[C@H]4[C@H](O)[C@@H]4O[C@H]34)on2)c(C)c1 | 0.595
18 | COc1ccc([Si](C)(C)[C@@H]2[C@@H](CCO)O[C@]3(C(=O)N(Cc4ccc(NC(C)=O)cc4)c4ccccc43)[C@H]2C)cc1 | 0.412
19 | c1ccc(C2NCCc3c2[nH]c2ccccc32)cc1 (configuration not stated) | 0.586
20 | CC(=O)C[C@H](O)[C@@H](NC(=O)OC(C)(C)C)C(C)C | -1.05
21 | CO[C@H]1O[C@H](CO)[C@@H](OC(=O)Nc2ccc(C#N)cc2)[C@H](OC(=O)c2cc3ccccc3[nH]2)[C@H]1OC(=O)c1cc2ccccc2[nH]1 | 0.91
22 | CO[C@@H]1COC(=O)[C@@H]2CCCN2C(=O)[C@@H](C)COC(=O)[C@H](COCc2ccccc2)NC(=O)CC=C[C@H]1C | 0.999
23 | COc1ccc(O[C@H]2C=C[C@@H](c3ccccc3)O[C@@H]2COC(=O)CCC(C)=NO[C@H](C)c2cn([C@@H]3COC[C@H]3O)nn2)cc1 | 0.249
24 | CC(CCC(=O)OC[C@H]1O[C@H](C#Cc2ccccc2)C=C[C@@H]1Oc1ccc(C)cc1)=NO[C@@H](C)c1cn([C@H](CO)Cc2ccccc2)nn1 | -0.323
25 | CO[C@H]1COC(=O)[C@H](C)COC(=O)CC=C[C@@H](C)[C@H](OC)COC(=O)CC=C[C@@H]1C | 1.03
26 | CCc1cccc(NC(=O)O[C@H]2[C@H](OC(=O)Nc3ccc4c(c3)OCO4)[C@@H](OC(=O)Nc3ccc4c(c3)OCO4)[C@@H](OC)O[C@@H]2CO)c1 | 1.14
27 | CCOC(=O)C[C@H]1[C@H](OC(=O)c2cc3ccccc3oc2=O)[C@@H](NC(=O)c2ccc3ccccc3n2)c2cc(OCCCO)ccc2N1C(=O)c1ccccc1 | 0.354
